Screening results deposited in PubChem by several laboratories.
SUMO HTRF inh: blocks human SUMOylation mediated by UBC9; inhibition, % at 35 µM; hit rate 0.36% among 290,000; P63279; HTRF SUMOylation assay, SAE1/SAE2 + UBC9, in vitro; in the data active = inhibition above about 50%, passing the limit was not always enough
Target sequence (P63279 whole entry, looked up): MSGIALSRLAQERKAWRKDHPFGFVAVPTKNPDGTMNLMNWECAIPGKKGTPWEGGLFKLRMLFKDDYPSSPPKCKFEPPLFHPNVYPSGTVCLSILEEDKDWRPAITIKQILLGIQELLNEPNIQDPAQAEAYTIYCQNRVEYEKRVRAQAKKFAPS
ALR H2O2 inh: human ALR oxidase inhibition via reduced H2O2. inhibition, % (no concentration beside the values). AID 485317. purified ALR, DTT oxidation, H2O2 HRP-luminol luminescence. P55789. hit rate 3.8% among 290,000;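 active = mean replicate inhibition above about 79%, with every replicate also reaching it, limit read from the data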
Target sequence (P55789 whole entry, looked up): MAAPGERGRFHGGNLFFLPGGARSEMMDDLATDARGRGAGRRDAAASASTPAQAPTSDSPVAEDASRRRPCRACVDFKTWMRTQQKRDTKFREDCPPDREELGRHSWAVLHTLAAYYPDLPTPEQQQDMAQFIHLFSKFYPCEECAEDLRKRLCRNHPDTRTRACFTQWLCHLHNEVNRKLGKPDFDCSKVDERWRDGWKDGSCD
NTR1 ag: activates human neurotensin receptor 1; P30989; NTR1-U2OS beta-arrestin-GFP spot imaging, agonist mode; activation, % at 20 µM; hit rate 0.17% among 330,000; AID 493036;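 active = activation at or above 40% of the spot to cytoplasm intensity ratio, with at least 20 cells analyzed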;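 also: 0% = DMSO without peptide and 100% = 100 nM NTR1 peptide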
H9c2 protect: protects H9c2 cardiomyocytes from peroxide injury; AID 588492; hit rate 0.63% among 360,000; H2O2 injury protection, ATPLite, 2 h; protection from H2O2 cell death, % at 20 µM;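 active = compounds giving at least 50% protection of heart cells from peroxide-induced death in the single-dose screen, raw or plate-pattern-corrected value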;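 also: 0% = DMSO wells with peroxide and 100% = DMSO wells without peroxide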
Starred values were filed as active, the others as inactive; . = no result given. Most compounds without a hit are left out; they make up all but 3.9% or so of the library.

SMILES	SUMO HTRF inh	ALR H2O2 inh	NTR1 ag	H9c2 protect
CCOc1ccc2c(c1)nc(SCC(=O)c1cccs1)n2C	7.8	97.0*	0.1	-8.0
Cc1ccc(C)c(S(=O)(=O)Nc2ccc(O)c3ccccc23)c1	67.4	85.4*	-0.3	-21.7
CC1(C)S[C@@H]2[C@H](NC(=O)Cc3ccccc3)C(=O)N2[C@H]1C(=O)O	-5.5	-17.9	2.9	11.9
CCCOc1ccc(F)cc1-c1cc(C(=O)Nc2ccc(OC)cc2OC)[nH]n1	.	.	.	1.3
Cc1cc(C)c2nc(-c3ccccn3)cc(C(=O)NCc3cc(C)n(C)n3)c2c1	23.9	-4.6	5.4	18.2
COc1cc(NC(=O)CN2C(=O)c3ccccc3S2(=O)=O)cc(OC)c1	.	.	1.8	1.7
Nc1c(C(=O)O)sc2nc(-c3ccccc3)cc(-c3ccc(F)cc3)c12	28.4	23.0	2.8	-3.1
Cc1cc(-c2ccccc2)c2c(=O)n(-c3ccccc3)[nH]c2n1	-19.1	99.4*	-0.2	7.7
Cc1cccc(N2CSC3=C(C#N)C(c4ccc(C)o4)CC(=O)N3C2)c1 (stereo not given)	78.4*	99.3*	3.7	.
COc1ccc(NC(=O)CSCc2ccc(C#N)cc2)c(OC)c1	-4.3	98.2*	0.4	-5.7
COc1cc(/C=C2\SC(=S)N(NS(=O)(=O)c3ccccc3)C2=O)ccc1O	-0.3	.	0.4	-4.6
CCOc1cc(N2CCOCC2)c(OCC)cc1NC(=O)c1ccc(OCc2c(C)noc2C)c(OC)c1	3.0	-19.8	2.5	63.3*
CCn1c(SCc2ccc(C(=O)Nc3nccs3)cc2)nnc1-c1ccc(N)cc1	2.2	82.5*	0.0	4.6
Cc1cc(-c2n[nH]c(=S)n2/N=C/C(Cl)=C/c2ccccc2)n[nH]1	15.2	95.6*	4.7	-9.0
CC1CCN(Cc2nc3c(c(=O)n(C)c(=O)n3C)n2CCCc2ccccc2)CC1	0.6	-5.0	5.4	56.0*
O=C(CSCc1nc2c(nnn2Cc2ccc(F)cc2)c(=O)[nH]1)Nc1cccc(C(F)(F)F)c1	5.4	96.5*	-1.3	6.6
Cc1ccc(C)c(NC(=O)Cc2nc(CCl)cs2)c1	-14.9	-17.9	0.7	2.7
Nc1ccc(NC(=O)NC2CCCCC2)cc1	-10.4	99.1*	-1.1	-6.3
O=S(=O)(c1ccc(Cl)cc1)N1CCN(CCc2ccncc2)CC1	-3.2	4.6	1.1	-4.3
C/C(=N/Nc1ccnc2cc(Cl)ccc12)c1ccc(O)cc1	.	93.1*	12.8	0.8
CCC(=O)N1CCN=C1SCc1ccc(Cl)cc1	0.8	98.1*	-0.3	6.1
CCc1nnc(NC(=O)c2cc(S(=O)(=O)N3CCCCC3)ccc2N2CCOCC2)s1	4.7	-27.4	0.1	8.9
CC(=O)Nc1ccc(C(=O)OCC(=O)c2cccc([N+](=O)[O-])c2)cc1	-20.4	-5.7	-0.3	9.0
O=C1c2ccccc2NC(c2cccs2)N1O (stereo not given)	.	.	-0.5	17.3
O=C1CCCc2cc(S(=O)(=O)N3CCC(C(=O)NCc4ccccc4)CC3)ccc2N1	-3.5	-0.4	0.6	-4.3
SMILES	SUMO HTRF inh	ALR H2O2 inh	NTR1 ag	H9c2 protect
COc1ccc(N2CC(C(=O)N3CCN(c4ccccc4)CC3)CC2=O)cc1 (stereo not given)	-0.6	59.5	0.8	-0.1
CC(=O)c1ccc(-c2cnc3c(NC=O)cc(-c4ccc(C(=O)NC5CC5)cc4)cn23)cc1	.	.	.	95.4*
CC(C)C(=O)NCCSc1c[nH]c2ccccc12	-2.7	99.1*	-3.1	-1.1
Cc1oc(-c2ccc(Cl)cc2)nc1CS(=O)CC(=O)NCCCN(C)C1CCCCC1 (stereo not given)	18.6	99.4*	-0.8	3.7
O=C(CSc1c2c(nc3ccccc13)CCC2)N1CCCC1	2.9	97.9*	1.0	7.9
O=C(CN(C(=O)Cn1nnc(-c2cccs2)n1)c1cnc2ccccc2c1)NCC1CCCO1 (stereo not given)	4.0	-27.3	-0.3	83.4*
COc1ccc(C(=O)C2CCCN(C(=O)c3ccc(CSC)o3)C2)cc1F (stereo not given)	-4.9	-7.0	0.6	8.7
Cc1ccc(Nc2nc3ccccc3c(=O)[nH]2)cc1C	11.1	7.9	1.7	-0.8
O=C(COC(=O)c1cc[n+]([O-])cc1)Nc1ccc(SC(F)F)cc1	12.1	94.6*	1.5	22.2
OCCNCC(O)CN1c2ccccc2Sc2ccccc21 (stereo not given)	-7.0	99.2*	-0.5	6.3
O=C(Cn1ccnc1[N+](=O)[O-])NCc1ccccc1	.	-0.3	-1.9	13.9
O=[N+]([O-])c1ccccc1/C=N/n1c(-c2cccnc2)n[nH]c1=S	10.0	30.9	0.0	7.3
c1ccc(-c2nc(CSc3nnnn3-c3ccccc3)cs2)cc1	9.5	-1.3	4.4	-7.2
Cn1cc(P(=O)(N2CCOCC2)N2CCOCC2)cc1P(=S)(N1CCOCC1)N1CCOCC1	27.4	.	-0.9	7.2
COc1cc(C2C(C(=O)OC(C)C)=C(C)Nc3[nH]c(=O)[nH]c(=O)c32)ccc1O (stereo not given)	-14.5	79.0*	-0.4	1.2
COc1cc(NC(=O)c2cc(Br)cc(C)c2OC)ccc1NC(=O)C(C)C	10.7	-1.9	0.7	-4.1
Cc1nc2c(C(=O)NCCC(C)C)c[nH]n2c(=O)c1Cl	23.7	94.8*	1.5	18.2
CC1CCCCN1S(=O)(=O)c1ccc(C(=O)Nc2nnc(C3=COCCO3)o2)cc1 (stereo not given)	11.3	97.4*	1.6	30.4
CCN1C(=O)/C(=C2/C=Cc3ccccc3N2CC)SC1=S	-8.6	99.2*	1.7	1.6
O=C(NNc1ccnc2cc(Cl)ccc12)C1CCCCC1	14.0	-14.0	0.0	-23.0
COc1cc(OC)c(OC)cc1CNCc1ccc2c(c1)OCO2	-0.1	-9.7	-0.4	6.8
CC(C)NC(=O)CSc1c2c(nc3ccccc13)CCCC2	9.9	75.9*	0.5	3.8
COc1cc(O)c2c(c1)OC(c1ccc(O)cc1)CC2=O (stereo not given)	-1.3	68.9	1.6	-7.3
C[C@H](CO)N1C[C@H](C)[C@@H](CN(C)S(=O)(=O)c2ccccc2)Oc2ccc(NC(=O)Cn3cnnn3)cc2C1=O	.	0.1	-2.2	6.8
OC[C@@H](O)[C@H](O)C(/C=N/Nc1ccccc1)=N\Nc1ccccc1	22.7	98.8*	-0.2	-0.8
SMILES	SUMO HTRF inh	ALR H2O2 inh	NTR1 ag	H9c2 protect
C/C=C/c1ccc(OCC(=O)NCc2ccccc2OC)c(OC)c1	9.2	-0.1	1.3	4.8
Cc1cccc(Oc2ccc(NC(=O)C3CC=CCC3C(=O)O)cc2)c1 (stereo not given)	-1.7	54.6	-1.3	1.9
CC(C)(C)CC(C)(C)n1nnnc1N	.	.	.	-3.4
COc1ccc(S(=O)(=O)Nc2ccc(O)c3ccccc23)cc1	70.8	88.8*	1.5	-12.6
COC(C(=O)N/N=C(\C)c1ccc(O)cc1)c1ccccc1 (stereo not given)	-3.1	98.3*	-0.2	-6.7
O=C(O)CSc1c(-c2cccs2)[nH]c2ccccc12	-20.5	99.0*	-1.3	-3.4
C/C(Cl)=C\Cn1c(Nc2ccccc2)nc2c1c(=O)n(C)c(=O)n2C	22.7	87.2*	3.5	9.0
N/C(=N\OC(=O)CCC1CCCCC1)c1cccc([N+](=O)[O-])c1	-22.5	0.0	3.3	-11.0
CCSc1nnc(NC(=O)c2cc(-c3ccc(C)c(C)c3O)n[nH]2)s1	6.9	.	.	-2.1
CCOC(=O)CSc1nc(C(C)C)nc2ccccc12	21.1	-3.6	0.7	0.3
Cc1ccc2nc(Nc3ccccc3)c(/C=N/O)c(=O)n2c1	5.4	.	4.4	11.4
